Reference: PubChem BioAssay
Calls of active or inactive are those of the source.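 Rule for the calls: active = compounds killing one labelled cell type while sparing the other, by normalised counts and ratio limits, not self-fluorescent; inactive = the rest.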

Assay: EMT-state selective cytotoxicity in co-culture – imaging, PC-3E GFP, TEM4-18 mCherry, primary screen (AID 1345086);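 note: cells exposed to compound for 72 h before imaging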;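 for red/green cell ratio (normalised): normalised mesenchymal count divided by normalised epithelial count so high means epithelial killing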
Conditions: PC-3E GFP / TEM4-18 mCherry co-culture, imaging cell counts; at 1 µM; actives lie on both sides; counts scaled to control wells, 1 = unselective

Compound | red/green cell ratio (normalised)
C#CCN(C)Cc1ccccc1 | 1.02 (inactive)
O=C1C(=O)c2ccccc2C(O)=C1C1CCC(c2ccc(Cl)cc2)CC1 (configuration not stated) | 0.91 (inactive)
CN1CCN(CC(=O)N2c3ccccc3C(=O)Nc3cccnc32)CC1 | 0.9 (inactive)
COCCc1ccc(OCC(O)CNC(C)C)cc1 (configuration not stated) | 0.71 (inactive)
CCCCNc1ccc(C(=O)OCCN(C)C)cc1 | 1.19 (inactive)
CCCCC1C(=O)N(c2ccccc2)N(c2ccccc2)C1=O | 0.97 (inactive)
O=C1NCC2(CCN(CCc3ccccc3)CC2)O1 | 0.97 (inactive)
CN(C)CCC(c1ccccc1)c1ccccn1 (configuration not stated) | 1.11 (inactive)
Nc1ccc(N=Nc2ccccc2)c(N)n1 | 0.86 (inactive)
O=C(CCCN1CCN(c2ccccn2)CC1)c1ccc(F)cc1 | 1.1 (inactive)
C[N+](C)(C)CCOC(N)=O | 1.21 (inactive)
CCO/C([O-])=N/c1c[n+](N2CCOCC2)no1 | 0.9 (inactive)
CNC1(C)C2CCC(C2)C1(C)C (configuration not stated) | 0.89 (inactive)
CC(=O)Oc1ccc(C(c2ccc(OC(C)=O)cc2)c2ccccn2)cc1 | 0.85 (inactive)
COc1ccccc1OCC(O)CO (configuration not stated) | 1.05 (inactive)
CN(C)C(=O)Oc1cccc([N+](C)(C)C)c1 | 1.18 (inactive)

Same assay, conditions: PC-3E GFP / TEM4-18 mCherry co-culture, imaging cell counts; measured here: epithelial PC-3E GFP cell survival; at 1 µM

Compound | normalised cell number
C#CCN(C)Cc1ccccc1 | 1.04
O=C1C(=O)c2ccccc2C(O)=C1C1CCC(c2ccc(Cl)cc2)CC1 (configuration not stated) | 1.07
CN1CCN(CC(=O)N2c3ccccc3C(=O)Nc3cccnc32)CC1 | 1.08
COCCc1ccc(OCC(O)CNC(C)C)cc1 (configuration not stated) | 1.33
CCCCNc1ccc(C(=O)OCCN(C)C)cc1 | 1.07
CCCCC1C(=O)N(c2ccccc2)N(c2ccccc2)C1=O | 1.22
O=C1NCC2(CCN(CCc3ccccc3)CC2)O1 | 1.16
CN(C)CCC(c1ccccc1)c1ccccn1 (configuration not stated) | 0.86
Nc1ccc(N=Nc2ccccc2)c(N)n1 | 1.07
O=C(CCCN1CCN(c2ccccn2)CC1)c1ccc(F)cc1 | 1.11
C[N+](C)(C)CCOC(N)=O | 0.85
CCO/C([O-])=N/c1c[n+](N2CCOCC2)no1 | 1.04
CNC1(C)C2CCC(C2)C1(C)C (configuration not stated) | 1.09
CC(=O)Oc1ccc(C(c2ccc(OC(C)=O)cc2)c2ccccn2)cc1 | 1.24
COc1ccccc1OCC(O)CO (configuration not stated) | 1.11
CN(C)C(=O)Oc1cccc([N+](C)(C)C)c1 | 0.88
